Measurements as given in PubChem BioAssay (NCI).
About 83,000 compounds went through this panel and 20% of them were active in at least one assay; those are over-represented in the sample as a whole.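 Step 1: grow cells in 96-well plates. Step 2: add test compound at a single concentration. Step 3: incubate 48 h. Step 4: record percent growth.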 A number with no mark means an inactive call. Active and inactive are the calls of the source. Rule for the calls: active = growth percent below 10; inactive = the rest.

Experiments:
Experiment in all cases: NCI-60 one-dose screen, 48 h (100 = growth as untreated, 0 = no growth, -100 = all killed)
DU-145 prostate = details: 10 µM unless noted
K-562 leukemia = details: 10 µM unless noted
MALME-3M melanoma = details: 10 µM unless noted
MDA-MB-231 breast = details: 10 µM unless noted
RXF 393 renal = details: 10 µM unless noted
SF-268 CNS = details: 10 µM unless noted
SF-295 CNS = details: 10 µM unless noted
SF-539 CNS = details: 10 µM unless noted
UACC-257 melanoma = details: 10 µM
M14 melanoma = details: 10 µM unless noted
HCT-15 colon = details: 10 µM unless noted
HT29 colon = details: 10 µM unless noted
SNB-75 CNS = details: 10 µM unless noted
SNB-19 CNS = details: 10 µM unless noted
U251 CNS = details: 10 µM unless noted
PC-3 prostate = details: 10 µM unless noted
SK-MEL-5 melanoma = details: 10 µM unless noted
UACC-62 melanoma = details: 10 µM unless noted
LOX IMVI melanoma = details: 10 µM unless noted
SK-MEL-28 melanoma = details: 10 µM unless noted

Structure (SMILES) | growth (DU-145 prostate) | growth (K-562 leukemia) | growth (MALME-3M melanoma) | growth (MDA-MB-231 breast) | growth (RXF 393 renal) | growth (SF-268 CNS) | growth (SF-295 CNS) | growth (SF-539 CNS) | growth (UACC-257 melanoma) | growth (M14 melanoma) | growth (HCT-15 colon) | growth (HT29 colon) | growth (SNB-75 CNS) | growth (SNB-19 CNS) | growth (U251 CNS) | growth (PC-3 prostate) | growth (SK-MEL-5 melanoma) | growth (UACC-62 melanoma) | growth (LOX IMVI melanoma) | growth (SK-MEL-28 melanoma)
NC(N)=NS(=O)(=O)c1ccc(N=NC2C(=O)NN(c3ccccc3)C2=O)cc1 (stereo not given) | 104% | 107% | 101% | 94.9% | 106% | 102% | 104% | 94.8% | 120% | 99.5% | 101% | 112% | 84.1% | 98.9% | 103% | 95.2% | 98.9% | 96.1% | 96.6% | 111%
COc1ccc(-c2nc3cc(Cl)c(Cl)cc3n2CC(=O)N=Nc2c(O)[nH]c3ccc(Cl)cc23)cc1 | -10.9% (active) | 32.1% | -10.1% (active) | 29.8% | -48.2% (active) | 51.8% | 4.56% (active) | 36% | 71.9% | 11.9% | 5.04% (active) | 25% | 57.9% | 36.1% | 17.1% | 37.6% | 38.3% | 38.6% | -58.1% (active) | -21.5% (active)
CC(=O)Nc1nc2c(s1)C1=CC[C@H]3[C@@H]4CC[C@H](C(C)=O)[C@@]4(C)CC[C@@H]3[C@@]1(C)CC2 | 85.9% | 8.05% (active) | 72.6% | 57.7% | -29.3% (active) | 90.2% | -16.9% (active) | 40.2% | 73.2% | 87% | 26.4% | 27.7% | 47.8% | 69% | 44.4% | 43% | 93.6% | 73.7% | 59.6% | 49%
CCNCc1c(-c2cccc(OC(F)(F)F)c2)[nH]c2ccc(N3CCCC3)cc2c1=O | 15% | 6.77% (active) | 39.5% | 20% | -9.04% (active) | 45.1% | 3.08% (active) | 2.73% (active) | 62.2% | -0.303% (active) | 9.2% (active) | 7.01% (active) | -5.02% (active) | 19.8% | 20% | 14.6% | 15.5% | 30.3% | 21.9% | 48%
C/C(=N\NC(=S)Nc1ccc(Br)cc1)c1cc2ccccc2oc1=O | 29.4% | 9.69% (active) | 24% | 23.2% | -24.2% (active) | 14.5% | 32.1% | 20.9% | 10.1% | -28.8% (active) | 10% | 90.3% | 17.5% | 35.2% | 17.8% | 26.7% | -24.7% (active) | -20.5% (active) | 14% | 21.6%
N#Cc1c(-c2ccccc2)cc(-c2c[nH]c3ccccc23)nc1-c1c[nH]c2ccccc12 | 108% | 101% | 99.8% | 92.6% | 95% | 96.1% | 96.4% | 98.6% | 107% | 101% | 99.3% | 103% | 81.2% | 97.6% | 94.3% | 92.4% | 99.2% | 94.9% | 100% | 110%
CC(=O)c1sc(Nc2cccc(Nc3nc(C)c(C)s3)c2)nc1C | 45.4% | 40.9% | 69.8% | 80.7% | 47% | 71.1% | 86.5% | 72.2% | 88.7% | 51.3% | 44.9% | 70% | 62.9% | 90.9% | 65.7% | 51.3% | 55.8% | 48.8% | 48.1% | 71.5%
CSc1ccc(/C(=N/N=C(N)N)c2ccccc2)cc1 | 15.2% | 25.2% | 50.6% | 29.5% | 15.4% | 53.6% | 5.99% (active) | -8.23% (active) | 80.7% | 9.73% (active) | 12.4% | 17% | 6.66% (active) | 29% | 29.2% | 35.4% | 17.7% | 44% | 13% | 65.5%
